Source: PubChem BioAssay (EPA / NIEHS)
Calls of active or inactive are those of the source. Rule for the calls: active = hit-call score of the fitted dose curve at least 0.9, where 1 is the maximum; inactive = score below 0.9.

Assays:
[1] = read-out: urokinase plasminogen activator (uPA), PLAU (gene 5328); assay: BSK_KF3CT_uPA: BioMAP Diversity Plus: KF3CT Assay for urokinase plasminogen activator (uPA) Biomarker Activity (AID 2283075); conditions: primary human keratinocytes with fibroblasts; actives raise or lower the signal
Method in brief: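 Skin co-culture (keratinocytes + foreskin fibroblasts), human primary; 24 h post-dose; uPA by ELISA; gain/loss fit vs DMSO baseline.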

[2] = read-out: CD40, CD40 (gene 958); assay: BSK_LPS_CD40: BioMAP Diversity Plus: LPS Assay for CD40 Biomarker Activity (AID 2283076); conditions: primary human HUVEC with PBMC; actives raise or lower the signal
Method in brief: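 CD40 signal, measured by ELISA, is fitted in both directions relative to DMSO vehicle. The system is an LPS-driven human vascular primary co-culture of endothelial cells and PBMC, sampled 24 h after compound addition.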

[3] = read-out: Interleukin-8 (IL8), CXCL8 (gene 3576); assay: BSK_LPS_IL8: BioMAP Diversity Plus: LPS Assay for Interleukin-8 (IL8) Biomarker Activity (AID 2283078); conditions: primary human HUVEC with PBMC; actives raise or lower the signal
Method in brief: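 Endothelial cells and PBMC from human donors are co-cultured, treated with chemicals and LPS, then assayed for IL-8 by ELISA after 24 h. Parallel SRB staining (0.1% SRB after 10% TCA fixation, 560 nm) flags cytotoxicity.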

[4] = read-out: Interleukin-1 alpha (IL1a), IL1A (gene 3552); assay: BSK_LPS_IL1a: BioMAP Diversity Plus: LPS Assay for Interleukin-1 alpha (IL1a) Biomarker Activity (AID 2283080); conditions: primary human HUVEC with PBMC; actives raise or lower the signal
Method in brief: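 Measured: IL-1 alpha via ELISA at 24 h in LPS-activated human umbilical vein endothelium–PBMC co-culture. Baseline: DMSO, bidirectional fitting.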

[5] = read-out: Monocyte Chemoattractant Protein-1 (MCP1), CCL2 (gene 6347); assay: BSK_LPS_MCP1: BioMAP Diversity Plus: LPS Assay for Monocyte Chemoattractant Protein-1 (MCP1) Biomarker Activity (AID 2283081); conditions: primary human HUVEC with PBMC; actives raise or lower the signal;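 for AC50: secreted MCP-1 protein quantified by ELISA in culture supernatant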
Method in brief: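 LPS-stimulated HUVEC/PBMC co-culture; chemical, 24 h; MCP-1 by ELISA; bidirectional fit vs DMSO; cytotoxicity via SRB (0.1% stain, 10% TCA fix, 560 nm) in parallel wells.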

[6] = BSK_LPS_PGE2: BioMAP Diversity Plus: LPS Assay for Prostaglandin E2 (PGE2) Biomarker Activity (AID 2283082); conditions: primary human HUVEC with PBMC; actives raise or lower the signal;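 for AC50: secreted prostaglandin E2 measured by ELISA in LPS-stimulated co-culture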
Method in brief: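 Compounds were added to the LPS co-culture of endothelium and PBMC, and PGE2 was measured by ELISA after 24 h. Responses in either direction were fitted with DMSO as baseline.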

[7] = read-out: Tissue Factor, F3 (gene 2152); assay: BSK_LPS_TissueFactor: BioMAP Diversity Plus: LPS Assay for Tissue Factor Biomarker Activity (AID 2283084); conditions: primary human HUVEC with PBMC; actives raise or lower the signal
Method in brief: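 In this co-culture system of umbilical vein endothelium with PBMC, stimulated with LPS, cell-surface CD142 is detected by ELISA at 24 h. Endpoint values derive from bidirectional fitting, DMSO serving as baseline.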

[8] = read-out: Tumor necrosis factor (Homo sapiens) (UniProt P01375); assay: BSK_LPS_TNFa: BioMAP Diversity Plus: LPS Assay for Tumour Necrosis Factor alpha (TNFa) Biomarker Activity (AID 2283085); conditions: primary human HUVEC with PBMC; actives raise or lower the signal;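 for AC50: TNFa protein level quantified by ELISA in the co-culture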
Method in brief: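 Cells (umbilical vein endothelium plus peripheral blood mononuclear cells) were dosed with chemical, incubated 24 h, then TNFa was quantified by ELISA; values derive from bidirectional fitting with DMSO as baseline.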

[9] = read-out: Vascular cell adhesion molecule 1 (VCAM1), VCAM1 (gene 7412); assay: BSK_LPS_VCAM1: BioMAP Diversity Plus: LPS Assay for Vascular cell adhesion molecule 1 (VCAM1) Biomarker Activity (AID 2283086); conditions: primary human HUVEC with PBMC; actives raise or lower the signal
Method in brief: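 Cells are dosed in an LPS-stimulated endothelial/mononuclear co-culture and, after 24 h, VCAM-1 is quantified by ELISA. Activity in either direction is fitted relative to the DMSO negative control.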

[10] = read-out: CD38, CD38 (gene 952); assay: BSK_SAg_CD38: BioMAP Diversity Plus: SAg Assay for CD38 Biomarker Activity (AID 2283087); conditions: primary human HUVEC with PBMC; actives raise or lower the signal
Method in brief: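 CD38 quantified by ELISA (fluorescence) in a superantigen-activated endothelial cell–PBMC co-culture at 24 h post-dose. Activity fitted in both directions relative to DMSO; parallel SRB and Alamar Blue cytotoxicity read-outs.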

[11] = read-out: CD40, CD40 (gene 958); assay: BSK_SAg_CD40: BioMAP Diversity Plus: SAg Assay for CD40 Biomarker Activity (AID 2283088); conditions: primary human HUVEC with PBMC; actives raise or lower the signal
Method in brief: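 Fluorescence ELISA read-out of CD40 from umbilical vein endothelium plus peripheral blood mononuclear cells, sampled 24 h after dosing. Values come from bidirectional curve fitting with DMSO as baseline.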

[12] = read-out: CD69, CD69 (gene 969); assay: BSK_SAg_CD69: BioMAP Diversity Plus: SAg Assay for CD69 Biomarker Activity (AID 2283089); conditions: primary human HUVEC with PBMC; actives raise or lower the signal;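 for AC50: cell surface CD69 protein quantified by ELISA with fluorescence detection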
Method in brief: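 Values derive from bidirectional fitting relative to DMSO vehicle. Cells: umbilical vein endothelium plus peripheral blood mononuclear cells, treated 24 h before fluorescent ELISA for CD69.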

[13] = read-out: Monocyte Chemoattractant Protein-1 (MCP1), CCL2 (gene 6347); assay: BSK_SAg_MCP1: BioMAP Diversity Plus: SAg Assay for Monocyte Chemoattractant Protein-1 (MCP1) Biomarker Activity (AID 2283090); conditions: primary human HUVEC with PBMC; actives raise or lower the signal
Method in brief: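 Values derive from bidirectional fitting of ELISA-measured MCP1 against DMSO controls. Readings were taken 24 h after dosing human vascular endothelial cells co-cultured with peripheral blood mononuclear cells under superantigen stimulation.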

[14] = read-out: E-selectin (Homo sapiens) (UniProt P16581); assay: BSK_SAg_Eselectin: BioMAP Diversity Plus: SAg Assay for Eselectin Biomarker Activity (AID 2283091); conditions: primary human HUVEC with PBMC; actives raise or lower the signal
Method in brief: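 Primary human endothelial cells and peripheral blood mononuclear cells were co-cultured and exposed to chemical for 24 hours. E-selectin levels were then quantified by ELISA, with bidirectional curve fitting normalised to DMSO controls.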

[15] = read-out: Monokine induced gamma interferon (MIG), CXCL9 (gene 4283); assay: BSK_SAg_MIG: BioMAP Diversity Plus: SAg Assay for Monokine induced gamma interferon (MIG) Biomarker Activity (AID 2283092); conditions: primary human HUVEC with PBMC; actives raise or lower the signal
Method in brief: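 Values reflect bidirectional fitting of ELISA-measured MIG against DMSO vehicle, taken 24 h after dosing of a co-culture of human umbilical vein endothelial cells and peripheral blood mononuclear cells.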

[16] = read-out: Interleukin-8 (IL8), CXCL8 (gene 3576); assay: BSK_SAg_IL8: BioMAP Diversity Plus: SAg Assay for Interleukin-8 (IL8) Biomarker Activity (AID 2283094); conditions: primary human HUVEC with PBMC; actives raise or lower the signal
Method in brief: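 Chemicals were dosed onto a human endothelial–PBMC co-culture, and IL-8 was quantified by ELISA after 24 h. Both increases and decreases were fitted relative to DMSO.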

[17] = BSK_LPS_SRB: Viability Assessment in the BioMAP Diversity Plus: LPS Assay (AID 2283079); conditions: primary human HUVEC with PBMC;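 note: total protein by sulforhodamine B absorbance as a cytotoxicity measure; measured one day after compound addition; fitted in both directions against DMSO so loss or gain of signal counts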
Method in brief: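 Overt cytotoxicity was gauged by sulforhodamine B total-protein staining in a primary human vascular endothelial and mononuclear cell co-culture 24 h post-dosing. Activity was fitted in both directions relative to DMSO.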

[18] = read-out: E-selectin (Homo sapiens) (UniProt P16581); assay: BSK_LPS_Eselectin: BioMAP Diversity Plus: LPS Assay for Eselectin Biomarker Activity (AID 2283077); conditions: primary human HUVEC with PBMC; actives raise or lower the signal
Method in brief: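 Signal of E-selectin, detected by ELISA, served as the endpoint; cells were umbilical vein endothelium with PBMC, read 24 h after treatment. DMSO defined baseline, and both increases and decreases were fitted.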

[19] = read-out: Macrophage colony-stimulating factor (MCSF), CSF1 (gene 1435); assay: BSK_LPS_MCSF: BioMAP Diversity Plus: LPS Assay for Macrophage colony-stimulating factor (MCSF) Biomarker Activity (AID 2283083); conditions: primary human HUVEC with PBMC; actives raise or lower the signal
Method in brief: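 Compound is added to a human vascular primary co-culture of umbilical vein endothelium and blood mononuclear cells. After 24 h, M-CSF is quantified by ELISA. Signal changes are fitted in both directions against DMSO.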

[20] = BSK_SAg_PBMCCytotoxicity: PBMC Cytotoxicity Assessment in the BioMAP Diversity Plus: SAg Assay (AID 2283093); conditions: primary human HUVEC with PBMC;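 note: fitted both ways against DMSO so a hit may be loss or gain of signal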
Method in brief: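 PBMC viability by Alamar Blue reduction, fluorescence read at 546/580 nm after 6 h dye exposure. Cells were dosed 1 h before SEB plus TSST-1 activation (20 ng/mL final each), then held 90 h; endothelial/PBMC human co-culture.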

Measured: AC50

Sequence of Tumor necrosis factor (Homo sapiens) (P01375 whole entry, looked up): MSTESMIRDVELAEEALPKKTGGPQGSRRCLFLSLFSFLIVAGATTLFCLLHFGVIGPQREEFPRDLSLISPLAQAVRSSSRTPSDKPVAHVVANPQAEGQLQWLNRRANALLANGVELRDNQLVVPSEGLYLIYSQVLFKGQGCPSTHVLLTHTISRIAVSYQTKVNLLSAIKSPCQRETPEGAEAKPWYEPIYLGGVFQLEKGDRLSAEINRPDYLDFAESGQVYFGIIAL
Sequence of E-selectin (Homo sapiens) (P16581 whole entry, looked up): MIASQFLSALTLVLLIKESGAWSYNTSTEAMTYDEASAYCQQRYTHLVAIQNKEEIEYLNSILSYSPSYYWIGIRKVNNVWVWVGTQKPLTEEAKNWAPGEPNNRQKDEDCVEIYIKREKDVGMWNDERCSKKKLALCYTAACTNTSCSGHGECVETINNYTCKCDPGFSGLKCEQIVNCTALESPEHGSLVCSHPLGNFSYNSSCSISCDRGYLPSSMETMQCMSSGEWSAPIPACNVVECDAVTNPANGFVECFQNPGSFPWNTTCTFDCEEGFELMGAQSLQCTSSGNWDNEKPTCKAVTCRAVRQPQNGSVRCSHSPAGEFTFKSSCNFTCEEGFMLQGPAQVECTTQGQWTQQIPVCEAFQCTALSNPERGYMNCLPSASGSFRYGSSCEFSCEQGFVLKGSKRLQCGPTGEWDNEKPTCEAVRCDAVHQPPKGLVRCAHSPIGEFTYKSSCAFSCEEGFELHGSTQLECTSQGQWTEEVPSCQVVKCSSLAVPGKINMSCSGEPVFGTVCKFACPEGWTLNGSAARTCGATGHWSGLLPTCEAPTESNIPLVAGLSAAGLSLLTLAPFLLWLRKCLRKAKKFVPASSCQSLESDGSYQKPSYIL

O=C1C=CC(=O)c2ccccc21
active: [1] 2.86 µM | [2] 1.37 µM | [3] 1.37 µM | [4] 1.07 µM | [5] 2.7 µM | [7] 1.52 µM | [8] 0.623 µM | [9] 2 µM | [10] 1.04 µM | [11] 2.17 µM | [12] 0.836 µM | [13] 2.39 µM | [14] 1.12 µM | [15] 1.53 µM | [16] 0.709 µM
inactive: [6]

Nc1c(Oc2ccccc2)cc(O)c2c1C(=O)c1ccccc1C2=O
active: [7] 2.54 µM | [10] 10 µM | [11] 7.45 µM | [13] 0.803 µM | [14] 0.795 µM | [16] 1.56 µM
not listed: [18] | [19] | [20]
inactive: all other assays above

CC(C)(C)c1ccccc1O
active: [5] 3.18 µM
not listed: [1] | [17]
inactive: all other assays above

C#CCOC(=O)/C=C(C)/C=C/CC(C)CCCC(C)C (stereo not given)
active: [2] 20 µM | [3] 0.242 µM | [12] 20 µM
not listed: [17] | [18] | [20]
inactive: all other assays above

CCCCOC(=O)COC(=O)c1ccccc1C(=O)OCCCC
not listed: [9] | [18] | [19] | [20]
inactive: all other assays above

CCOC(=O)C(SP(=S)(OC)OC)c1ccccc1 (stereo not given)
active: [10] 20 µM | [12] 20 µM
not listed: [9] | [17] | [18] | [19] | [20]
inactive: all other assays above

CN(C)C(=S)S
not listed: [9] | [18] | [19] | [20]
inactive: all other assays above

O=C(N[C@H]1CN2CCC1CC2)c1ccc2c(c1)OCCO2
active: [6] 2.86 µM
not listed: [18] | [19] | [20]
inactive: all other assays above

Cc1ccc(OP(=O)(Oc2ccc(C)cc2C)Oc2ccc(C)cc2C)c(C)c1
inactive: [3] | [6] | [7] | [10] | [14] | [15]
active: [1] 20 µM | [2] 6.48 µM | [4] 5.81 µM | [5] 20 µM | [19] 10.7 µM | [8] 34.1 µM | [11] 20 µM | [12] 20 µM | [13] 5.89 µM | [16] 4.7 µM

OC(Cc1ccccc1Cl)(Cn1[nH]cnc1=S)C1(Cl)CC1 (stereo not given)
active: [2] 20 µM | [5] 24.6 µM | [6] 11.1 µM | [10] 20 µM | [11] 20 µM | [12] 14.1 µM | [16] 3.97 µM
not listed: [9] | [18] | [19]
inactive: all other assays above

Oc1cc(Cl)c(Cl)cc1Cl
inactive: [1] | [6] | [7] | [8] | [15] | [20]
active: [2] 14.1 µM | [3] 32.3 µM | [4] 32.6 µM | [5] 30.2 µM | [10] 26.8 µM | [11] 24.8 µM | [12] 20 µM | [13] 32.2 µM | [14] 26.5 µM | [16] 31.1 µM

c1ccc2sc(SNC3CCCCC3)nc2c1
active: [4] 30.2 µM | [7] 0.676 µM | [8] 30.5 µM
not listed: [9] | [18] | [19] | [20]
inactive: all other assays above

Oc1c(Br)cc(Br)cc1Br
active: [2] 13.9 µM | [10] 30.3 µM | [11] 20 µM | [12] 35 µM | [14] 20 µM
not listed: [18] | [19] | [20]
inactive: all other assays above

O=C(CCl)NCO
active: [3] 0.0625 µM
not listed: [9] | [17] | [18] | [20]
inactive: all other assays above

COCC(=O)N(c1c(C)cccc1C)[C@H](C)C(=O)OC
not listed: [9] | [17] | [18] | [19] | [20]
inactive: all other assays above
